From PubChem
The list is not random: actives were taken first. Their share in the collection is about 3.5%.
FBW7 act: activators of human E3 ligase FBW7. AID 1259310. 0.13% of 650,000 active. AlphaScreen FBW7–phospho-cyclin E peptide binding, activator screen. normalized activity (activation), % at 26.1 µM; in the data active = normalized activity above about 1.9%;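 note: purified mutant Fbw7 with reduced substrate affinity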
GPR151 activ: human GPR151 activation; PathHunter beta-arrestin GPR151 cells, luminescence; activation, % at 11.2 µM; 1% of 650,000 active; AID 1508602; in the data active = activation above about 4.9%;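 note: 0% = median of compound wells and 100% = cells with positive control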
MITF inh: blocks human microphthalmia-associated transcription factor. inhibition, % at 2.6 µM. 0.91% of 650,000 active. AlphaScreen MITF homodimerization, bead proximity signal. O75030; in the data active = inhibition above about 50%;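 note: 0% = vehicle wells with protein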
TEAD-YAP block: TEAD-YAP interaction inhibition. HEK-TIYL cells, TEAD-Gal4/YAP UAS-luciferase luminescence. AID 1259422. 1.4% of 640,000 active. inhibition, % at 9.12 µM; in the data active = inhibition above about 32%;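 note: 0% = median of test compound wells and 100% = reference inhibitor wells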
Numbers without * were called inactive.

SMILES	FBW7 act	GPR151 activ	MITF inh	TEAD-YAP block
CCC(C)(C)n1nnnc1CN1CCC(c2nc3ccc(Cl)cc3[nH]2)CC1	0	1	20	35*
CCN1CCN(c2ccc3cccc(-c4cccs4)c3n2)CC1	0	4	-13	8
Cc1cc(-c2nnco2)c(C)n1-c1ccccc1	0	2	3	-8
CCOC(=O)N1CCc2c(sc(NC(=O)C(C)(C)C)c2C(N)=O)C1	0	1	-1	1
CC1=C(C(=O)OCCc2ccccc2)C(c2cccc(Cl)c2)NC(=O)N1 (configuration not stated)	0	1	-3	6
CCN(CC)C(=O)CSc1nc2n[nH]c(C)c2c(=N)n1-c1ccc(Oc2ccccc2)cc1	0	1	10	42*
Cc1cccc(N2CCN(C(=O)c3c(-c4ccccc4)noc3C)CC2)c1C	0	0	-7	53*
Cc1cc(NC(=O)C2CC2)n(-c2ccccc2C(F)(F)F)n1	0	0	15	11
COC1CCCN(c2nc3nonc3nc2NCc2cccs2)C1 (configuration not stated)	0	0	5	-7
COc1ccc2c(c1)C1=C(CC2)C(c2cccc(F)c2)NC(=S)N1 (configuration not stated)	0	2	10	13
FC(F)(F)c1cccc(CNc2nc(Nc3cccnc3)nc3c2ncn3-c2ccsc2)c1	0	0	10	56*
CC1CC(C)CN(C(=O)c2cccc3ccccc23)C1 (configuration not stated)	0	-1	7	-1
COc1ccc(/C=C2\C=C(c3ccccc3)N(c3cccc4ccccc34)C2=O)cc1	0	-2	18	57*
O=[N+]([O-])c1cccc(C(Nc2nccs2)c2ccc3cccnc3c2O)c1 (configuration not stated)	0	-1	37	38*
Cc1ccc(C(=O)NCc2cccs2)cc1C	0	0	2	-26
COc1ccc(NC(=O)c2ccc(NC(=O)c3ccc(NC(=O)c4cccc(C)c4)cc3)cc2)cc1	0	2	-2	2
O=C(NCCOc1ccccc1)C(=O)NCc1ccco1	0	1	10	48*
c1cc(Cn2cccn2)cc(Nc2nccc(-c3cncc(N4CCOCC4)c3)n2)c1	0	-2	21	79*
O=C(Nc1ccc2nc3n(c(=O)c2c1)CCCCC3)c1cc([N+](=O)[O-])ccc1F	0	1	0	29
CC(=O)c1cccc(NC(=O)CSc2nnc(-c3ccc(O)cc3)o2)c1	0	0	-16	28
CC(C)[C@@H](CO)Nc1ccc2ncc(-c3cccc(N(C)C)c3)n2n1	0	0	11	4
COc1ccc(S(=O)(=O)Nc2ccc(OC)cc2OC)cc1	0	0	-1	61*
Oc1ccc(Nc2nccn3c(-c4ccsc4)cnc23)cc1	0	-1	-6	37*
COCC(=O)NCc1ccc(Cl)cc1	0	0	0	0
COc1ccc(-c2nc(SC)n(C(=O)c3ccc(OC)c(OC)c3)n2)cc1	0	-2	-20	-39
SMILES	FBW7 act	GPR151 activ	MITF inh	TEAD-YAP block
COc1ccc(Cc2nnc(N/N=C/c3cc([N+](=O)[O-])ccc3O)[nH]c2=O)cc1OC	0	2	115*	-2
COc1ccc(C(=O)Nc2cc(Cl)ccc2C(=O)O)cc1	0	-1	15	6
O=C(c1cccnc1)C1CCCN(C(=O)C2CC(Cc3ccccc3Cl)=NO2)C1 (configuration not stated)	0	1	14	-63
CCC(=O)N1CCCc2ccc(NS(=O)(=O)c3ccc(OC)c(F)c3)cc21	0	2	10	58*
O=C(NCc1cccc(F)c1)C1CC2CCCN2C12C(=O)Nc1ccccc12 (configuration not stated)	0	4	3	7
O=C(Nc1ccc(-c2nc3ccccc3[nH]2)cc1)c1ccc(=O)n(Cc2ccccc2)n1	0	1	6	34*
CCOc1ccc2c(c1)/C(=C1/SC(C(C)=O)=C(c3ccccc3)S1)C(=S)C(C)(C)N2	0	-1	7	4
FC(F)(F)c1cccc(CNc2nc(NCc3cccnc3)nc3c2ncn3-c2ccsc2)c1	0	1	1	56*
COc1ccc(-c2nc(NCc3nc4ccccc4[nH]3)c3ncn(-c4ccsc4)c3n2)cn1	1	-1	0	78*
CCOc1cc(C#N)ccc1OCc1cccc([N+](=O)[O-])c1	0	-2	-1	-6
C=CCc1ccccc1OCC(=O)N/N=C/c1ccc([N+](=O)[O-])cc1	0	1	15	33*
CCCc1cc(-c2onc(C)c2-c2ccc3c(c2)OCCCO3)c(O)cc1OC	0	-1	-15	-23
Cc1cc(OCC(=O)N2CCOCC2)ccc1NC(=O)OCc1ccccc1	0	1	8	-21
